Most compounds without a hit are left out; they make up all but 6.9% or so of the library.
KB-V1 cytotox – KB-V1 MDR subline cytotoxicity | Potency, µM (doses to about 46.1 µM), hits mostly cytotoxic | KB-V1 MDR cells viability, CellTiter-Glo, 72 h | 3.4% of 400,000 active | AID 1347076; note: potency is the fitted concentration of half-maximal effect; % is set by controls: 0 for no effect and ±100 for the full control effect; nearly all actives have a fitted effect of over 60% in size
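Following 72 h at 37 degrees C with compound, KB-V1 cell viability was read by CellTiter-Glo luminescence, medium being phenol-red-free DMEM plus 10% FBS; concentration-response parameters came from normalized, curve-fitted qHTS data.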
S-ASM inh – blocks human secretory acid sphingomyelinase. P17405. placental ASM, HMU-PC fluorogenic substrate, 60 min. Potency, µM (top dose mostly 57.5 µM), for the others: at the highest dose activity change, negative = inhibition, usual class: inhibitors. 0.006% of 340,000 active. AID 504937; note: potency is the fitted concentration of half-maximal effect
Target sequence (P17405 47-631 limits assumed): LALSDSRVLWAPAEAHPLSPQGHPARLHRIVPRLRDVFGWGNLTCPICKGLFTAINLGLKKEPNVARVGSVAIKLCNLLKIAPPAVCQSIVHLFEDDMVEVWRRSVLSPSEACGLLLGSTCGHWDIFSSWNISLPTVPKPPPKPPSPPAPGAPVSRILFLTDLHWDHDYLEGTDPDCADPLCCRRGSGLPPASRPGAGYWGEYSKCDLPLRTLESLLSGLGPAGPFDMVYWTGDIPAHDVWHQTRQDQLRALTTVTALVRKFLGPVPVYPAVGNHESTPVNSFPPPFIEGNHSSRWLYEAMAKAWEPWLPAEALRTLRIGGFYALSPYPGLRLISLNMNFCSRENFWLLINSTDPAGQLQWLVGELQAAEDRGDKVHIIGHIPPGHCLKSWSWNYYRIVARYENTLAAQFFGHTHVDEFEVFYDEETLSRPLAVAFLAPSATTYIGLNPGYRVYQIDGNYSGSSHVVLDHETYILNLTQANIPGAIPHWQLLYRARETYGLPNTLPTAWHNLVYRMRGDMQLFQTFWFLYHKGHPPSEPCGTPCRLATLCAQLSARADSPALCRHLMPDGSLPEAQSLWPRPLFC
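Human placenta-derived ASM enzyme was preincubated with compound for 10 minutes at room temperature, then given fluorogenic substrate HMU-PC0 (9 uM final) for 60 minutes at 37 °C; a pH 10 stop preceded fluorescence reading at Ex 386/Em 447 nm.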
SW480 rerep – DNA re-replication induction in SW480 cells | SW480 DNA re-replication, Hoechst DNA content imaging, 48 h | Potency, µM (highest dose often 46.1 µM), for the others: at the top dose re-replication activation, actives largely listed as activators | 1.8% of 340,000 active | AID 624297; note: potency is the fitted concentration of half-maximal effect; % of control where 0% means no effect; nearly all actives have a fitted effect of over 55% in size
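Compounds, transferred as 23 nL by pin tool, were incubated with cells for 48 hr; DNA content per nucleus was then quantified by Hoechst staining and fluorescence plate imaging.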
MCF10A rereplic – induces DNA re-replication in MCF 10a normal breast cells | MCF 10A DNA re-replication, Hoechst nuclear intensity, 48 h | Potency, µM (top dose mostly 46.1 µM), for the others: at the top dose activity, positive = re-replication, hits mostly activators | 2.9% of 350,000 active | AID 624296; note: potency is the fitted concentration of half-maximal effect; % of control where 0% means no effect; nearly all actives have a fitted effect of over 50% in size
KB-3-1 cytotox – KB-3-1 parental cell cytotoxicity. KB-3-1 viability, CellTiter-Glo ATP luminescence, 72 h. Potency, µM (top dose mostly 46.1 µM), actives largely listed as cytotoxic. 1.4% of 400,000 active; note: potency is the fitted concentration of half-maximal effect; % is set by controls: 0 for no effect and ±100 for the full control effect; nearly all actives have a fitted effect of over 60% in size
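Screening of KB-3-1 cells (DMEM, 10% FBS, phenol-red free) ran from lowest to highest compound concentration; after 72 h at 37 °C viability was read luminescently and curves fitted.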
Giardia killer – kills Giardia lamblia; Giardia lamblia trophozoite viability; activity change, % at 7.66 µM, hits read low; 0.15% of 340,000 active; in the data active = activity change below about -80%; inconclusive = between about -30% and that limit;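 note: parasites exposed to compound for two days anaerobically before the ATP read; % is set by controls: 0 for no effect and ±100 for the full control effect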
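Viability, read as ATP luminescence: trophozoites at 100 cells/well, compound added, 48 hrs anaerobic at 37 deg C, then 15-30 min room-temperature development before reading.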
An asterisk follows results filed as active; i = inactive; u = inconclusive; x = no result given; ! = a repeat was not active. Unless noted, calls come from the whole dose curve; as a rule, active = well fitted curve in the direction sought with a large enough effect; inconclusive = small, poorly fitted or top-dose-only effect, or another doubt; inactive = no such curve, though single readings can be large; an effect the other way counts as inactive or inconclusive.

SMILES	KB-V1 cytotox	S-ASM inh	SW480 rerep	MCF10A rereplic	KB-3-1 cytotox	Giardia killer
C[n+]1c(/C=C/c2ccc(N)cc2)sc2ccccc21	i	x	x	x	i	x
CCC(C)(C)C(=O)Nc1ncc(S(=O)(=O)c2ccc([N+](=O)[O-])cc2)s1	i	-2%	u	u	i	-21
O=[N+]([O-])c1ccc(/C=C2\CCC(C3=CCCC3)=C2N2CCOCC2)cc1	u	-1%	u	23µM*	i	-3
COCCn1nnnc1C(c1cc2c(C)cc(C)cc2[nH]c1=O)N1CCCCCC1 (configuration not stated)	i	5%	21%	-3%	i	-3
NC(=O)C1CCN(c2nccc(-c3ccc4c(c3)OCCCO4)n2)CC1	i	x	x	x	i	x
O=S(=O)(c1ccc(Br)cc1)N1CCN(c2cc(-c3ccccc3)nc3ncnn23)CC1	13µM*	-7%	-2%	24%	u	-5
COc1ccc(-c2nnc(SCC(=O)c3cccs3)o2)cc1	i	4%	-6%	u	i	-6
Cc1ccc(C(=O)Nc2cccc(OCc3cc(=O)n4c5c(sc4n3)CCCC5)c2)cc1	i	x	x	x	i	x
Cc1ccc(C[n+]2cccc(-c3ccccc3)c2)c(C)c1	i	-3%	-7%	-5%	i	8
CN(Cc1ccccc1)C(=O)c1[nH]cnc1C(=O)NCc1ccccc1	i	12%	-16%	u	i	-14
Cc1ccc(C(=O)CNc2cc(C)ccc2C)cc1	i	-1%	-1%	-9%	i	-21
Cc1ccc(NC(=O)c2c(C)nn(-c3ccccc3)c2-n2cccc2)c(Cl)c1	i	x	x	x	i	x
Cn1c(=O)c2c(SCC(=O)N3CCc4ccccc43)nc(-c3ccccc3Cl)nc2n(C)c1=O	u	x	x	x	i	x
COC(=O)C1=CN(c2ccccc2OC)C(N)=C(C#N)C1c1cccc([N+](=O)[O-])c1 (configuration not stated)	4.1µM*	x	x	x	4.6µM*	x
CCN(Cc1ccc(Cl)s1)C(=O)c1cccc(OCc2c(C)noc2C)c1	5.8µM*	-4%	4%	u	u	14
COC(=O)[C@@]1(Cc2ccc(F)cc2)[C@H]2c3cc(C(=O)N(C)C)n(Cc4ccsc4Br)c3C[C@H]2CN1C(=O)c1ccccc1	21µM*	x	x	x	u	x
Cc1cccc(NC2=C(NC(=O)c3ccccc3)C(=O)c3ccccc3C2=O)c1	15µM*	x	18µM*	u	i	-4
COc1ccccc1N1CC=C(c2cccc([N+](=O)[O-])c2)NC1=O	i	-2%	-4%	-3%	i	-5
COn1c2c(c3c4no[n+]([O-])c4ccc31)CCCC2	i	0%	-1%	24%	i	-6
COc1ccc(Cn2c(CCC(=O)Nc3ccc(CC#N)cc3)nc3cccnc32)cc1	2.6µM*	1%	11%	16%	i	-5
CCOc1ccc(C2c3c(oc4ccc(C)cc4c3=O)C(=O)N2Cc2ccc3c(c2)OCO3)cc1OC (configuration not stated)	i	x	x	x	i	x
Cc1ccc(Cl)cc1OCC(=O)NCCOC(=O)Nc1sc(=S)n(C)c1C	13µM*	-2%	2%	17%	u	-3
CCn1c(O)c(N=NC(=O)c2cccs2)c2ccccc21	9.2µM*	-4%	-1%	13%	u	-6
COc1cc(OC)cc(-c2cc3nc(C)c(CCC(=O)O)c(C)n3n2)c1	i	7%	0%	18µM*	i	8
Cc1noc(-c2ccc(Cl)cc2)c1C(=O)O/N=C(\N)c1ccc(C(C)(C)C)cc1	18µM*	-1%	-2%	u	u	-24
COc1cccc(-c2ccc(NC(=O)C3CCCN(CCCn4nc(C)cc4C)C3)cc2)c1 (configuration not stated)	i	-4%	21µM*	u	u	11
Cc1cccc(Nc2nc(N)nc(CCl)n2)c1C	u	6%	u	u	u	3
Cc1oc2ccc(O)c(CN3CCN(C)CC3)c2c1C(=O)Nc1cccc(Cl)c1C	i	x	x	x	i	x
